Measured values reported in PubChem BioAssay AID652015 (National Center for Advancing Translational Sciences (NCATS), 2013).
Inconclusive results are not listed. Calls of active or inactive are those of the source. Calls follow the shape of the dose curve; as a rule, active = well fitted inhibition curve with a large enough effect; inconclusive = small, poorly fitted or top-dose-only effect; inactive = no such curve, though single readings can be large or run the other way.

biological target: Coelenterazine h 2-monooxygenase (Renilla reniformis) (UniProt P27652); assay: qHTS Assay for Inhibitors of Sea Pansy Luciferase from the GSK Published Protein Kinase Inhibitor Set; conditions: purified Renilla luciferase, luminescence; series mostly up to 57.5 µM
Sequence (P27652 whole entry, looked up): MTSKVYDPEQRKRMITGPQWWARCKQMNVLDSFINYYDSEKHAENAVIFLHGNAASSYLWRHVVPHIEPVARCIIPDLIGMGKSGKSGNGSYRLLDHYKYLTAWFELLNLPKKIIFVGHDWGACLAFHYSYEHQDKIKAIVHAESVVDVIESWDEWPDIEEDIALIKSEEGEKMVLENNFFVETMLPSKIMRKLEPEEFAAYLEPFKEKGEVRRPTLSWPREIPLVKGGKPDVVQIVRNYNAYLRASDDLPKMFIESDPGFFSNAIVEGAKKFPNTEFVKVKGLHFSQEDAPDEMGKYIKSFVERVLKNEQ
Summary of the method: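 qHTS (roughly 60 uM down to 300 pM) against 1 nM Renilla luciferase, substrate coelenterazine h 5 uM, Tris acetate pH 7.5 buffer with NaCl, Tween-20 and BSA. Luminescence measured after an average 2 min incubation.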

Potency, inactive:
CN(C)CCCn1c(-c2nonc2N)nc2cnccc21
O=C1N=c2ccc(N=Cc3c(O)[nH]c4ccccc34)cc2=N1
c1cc(-c2cnn3nc(N4CCOCC4)ccc23)nc(NC2CC2)n1
O=C(Nc1ccc(Oc2ccc3nc(NC(=O)c4ccco4)[nH]c3c2)cc1)Nc1cc(C(F)(F)F)ccc1F
CCc1nccc2c1nc(-c1nonc1N)n2CC
COc1cccc(-n2nc(C)c3c(NN=C(C)c4ccncc4)ncnc32)c1
O=C(Nc1n[nH]c2cc(-c3cc(F)ccc3F)ccc12)C1CC1
COc1ccc(-c2nn3ncccc3c2-c2ccnc(Nc3ccc(Cl)c(C(F)(F)F)c3)n2)cc1
ON=C1CCc2cc(-c3nc(C4CCNCC4)[nH]c3-c3ccncc3)ccc21
COC(=O)c1cncc(C=Cc2c(C)cc(O)cc2C)c1
O=C(Nc1n[nH]c2nc(-c3ccco3)ccc12)C1CC1
Nc1nccc(-c2c(-c3ccc(F)cc3)ncn2C2CCNCC2)n1
Nc1ccc(C#Cc2cncnc2Nc2ccc(OCc3cccc(F)c3)c(Cl)c2)cc1
COC(=O)Nc1nc2ccc(Oc3ccc(NC(=O)Nc4cccc(Cl)c4)cc3)cc2[nH]1
COC(=O)Nc1nc2ccc(Oc3ccc(NC(=O)Nc4ccccc4)cc3)cc2[nH]1
COc1cc(N2CCN(C(C)C)CC2)ccc1Nc1nc(Nc2ccc(F)cc2C(=O)NCC(O)CO)c2cc[nH]c2n1 (centres undefined)
COc1cc2ncn(-c3cc(OCc4ccccc4S(C)(=O)=O)c(C#N)s3)c2cc1OC
NS(=O)(=O)c1ccc(Nc2cc(-c3cccc(O)c3)[nH]n2)cc1
Cc1ccc(NC(=O)c2ccoc2)cc1-c1ccc(C(=O)NCC2CC2)cc1
CS(=O)(=O)CCNCc1nc(-c2ccc3ncnc(Nc4ccc(OCc5cccc(C(F)(F)F)c5)cc4)c3c2)cs1
NC(=O)c1cccc(Nc2nccc(Nc3cccc4[nH]ncc34)n2)c1
NS(=O)(=O)c1ccc(Nc2ncc(-c3ccccc3)o2)cc1
CN1CCC(n2cnc(-c3ccc(F)cc3)c2-c2ccnc(Nc3ccccc3)n2)CC1
CC1=C(C(=O)Nc2ccc3[nH]ncc3c2)C(c2ccc(F)cc2)N=C(c2ccc(C(F)(F)F)nc2)N1 (centres undefined)
COc1cccc(C=NNc2ncnc3c2cnn3-c2cccc(OC)c2)c1
Cn1c(-c2nonc2N)nc2cnccc21
CN(c1ccc(NC(=O)Nc2c(Cl)cccc2Cl)cc1)c1ccnc(Nc2cccc(CS(C)(=O)=O)c2)n1
NS(=O)(=O)c1ccc(N=Nc2c(O)[nH]c3ccc(C(=O)NCc4ccncc4)cc23)cc1
Cc1ccc2[nH]c(O)c(N=Nc3ccc(S(N)(=O)=O)cc3)c2c1
CS(=O)(=O)CCNCc1ccc(-c2ccc3ncnc(Nc4ccc(OCc5ccccc5)c(Cl)c4)c3c2)o1
FC(F)(F)c1cccc(-c2nn3ncccc3c2-c2ccnc(Nc3ccc4c(c3)OCCO4)n2)c1
Cc1ccc2c(-c3ccnc(Nc4ccc5c(c4)OCCO5)n3)c(-c3ccc(C(F)(F)F)cc3)nn2n1
Cc1ccc(C(=O)NC(C)C)cc1-c1ccc(C(=O)NCC2CC2)cc1
NC(=O)c1ccc2c(-c3ccnc(NCCCO)n3)c(-c3ccc(F)cc3)nn2c1
N#Cc1c(NC(=O)c2ccccc2F)sc2c1CCCC2
c1cnn2ncc(-c3ccnc(NCCCN4CCOCC4)n3)c2c1
CNC(=O)c1ncccc1Nc1nc(Nc2cc3c(cc2OC)CCCN3C(=O)CN(C)C)nc2[nH]ccc12
Fc1cccc(COc2ccc(Nc3ncnc4cc(-c5ccc[nH]5)sc34)cc2Cl)c1
Cc1ccc(C(=O)NC2CCC2)cc1-c1ccc(C(=O)NCC2CC2)cc1
